Source: PubChem BioAssay (Tox21)
Results filed as inconclusive are left out. The source made the active and inactive calls. Unless noted, calls follow the shape of the dose curve; as a rule, active = well fitted curve in the direction sought with a large enough effect in the repeat runs; inconclusive = weak or mixed curves; inactive = no such curve, though single readings can be large; an effect the other way counts as inactive or inconclusive.

How the values were obtained:
[1] = qHTS assay to test for compound auto fluorescence at 535 nm (green) in HEK293 cells (AID 720680)
[2] = qHTS assay to test for compound auto fluorescence at 460 nm (blue) in HEK293 cell free culture (AID 720681)
How it was run: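 Test compounds were pinned into cell-free culture medium (DMEM with 10% FBS) and fluorescence was read directly at Ex/Em 405/460 nm. Signals were expressed as fluorescence equivalents of triamterene, with DMSO vehicle as control.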

[3] = qHTS assay to test for compound auto fluorescence at 535 nm (green) in HEK293 cell free culture (AID 720682)
How it was run: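 Measurement is a direct plate read of green fluorescence (485 nm in, 535 nm out) after compound addition to serum-supplemented DMEM lacking cells, with fluorescein used to express intensities.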

[4] = qHTS assay to test for compound auto fluorescence at 590 nm (red) in HEK293 cell free culture (AID 720683)
How it was run: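 Tox21 10K library compounds were pinned into cell-free DMEM with 10% FBS and fluorescence was read at excitation 540 nm. Activity is expressed as Rose Bengal sodium equivalency.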

[5] = qHTS assay to test for compound auto fluorescence at 590 nm (red) in HepG2 cell free culture (AID 720684)
How it was run: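 Ex 540 / Em 590 nm read of compound in cell-free MEM (10% FBS). Rose Bengal sodium reference.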

[6] = qHTS assay to test for compound auto fluorescence at 460 nm (blue) in HepG2 cell free culture (AID 720685)
How it was run: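 Cell-free plates of MEM plus 10% FBS received 23 nL compound or DMSO vehicle; blue-channel (405/460 nm) intensity scored against triamterene as reference fluorophore.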

[7] = qHTS assay to test for compound auto fluorescence at 535 nm (green) in HepG2 cell free culture (AID 720686)
[8] = qHTS assay to test for compound auto fluorescence at 460 nm (blue) in HepG2 cells (AID 720687)
How it was run: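 Cells (2,000/well in MEM with 10% FBS) attached overnight at 37 C, then were exposed to compound or DMSO for 1 hr at 37 C, 5% CO2. Fluorescence read at Ex/Em 405/460 nm, expressed as triamterene-equivalent signal.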

[9] = molecular target: Glucocorticoid receptor (Homo sapiens) (UniProt P04150); test: qHTS assay to identify small molecule agonists of the glucocorticoid receptor (GR) signaling pathway (AID 720691; active = well fitted activation curve with a large enough effect in the signal ratio in the repeat runs, not every such curve was filed as active; the % refers to the signal ratio)
Glucocorticoid receptor (Homo sapiens), sequence (P04150 whole entry, looked up): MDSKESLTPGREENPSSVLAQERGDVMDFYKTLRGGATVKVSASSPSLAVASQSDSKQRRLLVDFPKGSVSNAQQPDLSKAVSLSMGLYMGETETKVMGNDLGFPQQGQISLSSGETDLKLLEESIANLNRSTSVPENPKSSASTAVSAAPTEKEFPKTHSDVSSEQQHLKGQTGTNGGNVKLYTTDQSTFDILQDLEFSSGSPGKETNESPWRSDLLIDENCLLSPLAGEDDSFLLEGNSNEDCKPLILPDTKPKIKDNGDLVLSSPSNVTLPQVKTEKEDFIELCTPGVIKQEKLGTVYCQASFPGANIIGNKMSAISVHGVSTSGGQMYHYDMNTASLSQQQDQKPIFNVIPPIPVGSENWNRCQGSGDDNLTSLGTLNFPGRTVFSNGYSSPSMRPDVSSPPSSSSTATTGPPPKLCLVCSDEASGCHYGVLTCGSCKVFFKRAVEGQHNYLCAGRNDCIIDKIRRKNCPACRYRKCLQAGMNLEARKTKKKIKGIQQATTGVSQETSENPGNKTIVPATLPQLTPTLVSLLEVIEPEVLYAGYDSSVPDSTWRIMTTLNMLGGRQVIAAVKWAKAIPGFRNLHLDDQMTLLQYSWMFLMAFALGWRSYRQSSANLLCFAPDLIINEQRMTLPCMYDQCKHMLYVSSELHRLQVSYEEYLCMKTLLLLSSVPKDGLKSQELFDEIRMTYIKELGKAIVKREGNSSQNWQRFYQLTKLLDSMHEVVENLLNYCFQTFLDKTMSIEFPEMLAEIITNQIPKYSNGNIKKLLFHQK
How it was run: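 Compounds in DMSO, alongside positive controls, were added to GR-bla HeLa reporter cells and incubated 18 h at 37 C; GRE-driven beta-lactamase was detected by fluorescence after 2 h with FRET substrate at room temperature.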

[10] = molecular target: Glucocorticoid receptor (Homo sapiens) (UniProt P04150); test: qHTS assay to identify small molecule antagonists of the glucocorticoid receptor (GR) signaling pathway (AID 720692; active = well fitted inhibition curve with a large enough effect in the signal ratio in the repeat runs, not every such curve was filed as active; the % refers to the signal ratio)
How it was run: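 In a 1536-well cell format, compounds were added 4 h after seeding GR-bla HeLa cells, together with dexamethasone at 5 nM final; reporter activity was measured by FRET-substrate fluorescence following 18 h at 37 C.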

[11] = qHTS assay to identify small molecule antagonists of the glucocorticoid receptor (GR) signaling pathway - cell viability counter screen (AID 720693); also: nearly all actives have a fitted effect of over 55% in size
[12] = qHTS assay to identify small molecule antagonists of the androgen receptor (AR) signaling pathway - cell viability counter screen (AID 743033; also: nearly all actives have a fitted effect of over 45% in size)
[13] = qHTS assay to identify small molecule antagonists of the androgen receptor (AR) signaling pathway using the MDA cell line - cell viability counter screen (AID 743041; also: nearly all actives have a fitted effect of over 45% in size)
How it was run: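 In this qHTS counter assay, fluorescence intensity after CellTiter-Fluor addition indicated viability of MDA-kb2 AR-luc cells given compounds and R1881 for 16 h at 37C.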

[14] = qHTS assay for identifying genotoxic compounds that show differential cytotoxicity against isogenic chicken DT40 cell lines with known DNA damage response pathways - wild type cell line (AID 743012); also: nearly all actives have a fitted effect of over 60% in size
How it was run: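 Viability of DNA repair-proficient chicken DT40 cells was assessed by CellTiter-Glo luminescence following 40 h compound exposure at 37 C/5% CO2.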

[15] = qHTS assay for identifying genotoxic compounds that show differential cytotoxicity against isogenic chicken DT40 cell lines with known DNA damage response pathways - Rad54/Ku70 mutant cell line (AID 743015); also: nearly all actives have a fitted effect of over 60% in size
[16] = qHTS assay for identifying genotoxic compounds that show differential cytotoxicity against isogenic chicken DT40 cell lines with known DNA damage response pathways - Rev3 mutant cell line (AID 743014); also: nearly all actives have a fitted effect of over 55% in size
[17] = molecular target: Androgen receptor (Homo sapiens) (UniProt P10275); test: qHTS assay to identify small molecule antagonists of the androgen receptor (AR) signaling pathway (AID 743035; active = well fitted inhibition curve with a large enough effect in the signal ratio in the repeat runs, not every such curve was filed as active; the % refers to the signal ratio)
Androgen receptor (Homo sapiens), sequence (P10275 whole entry, looked up): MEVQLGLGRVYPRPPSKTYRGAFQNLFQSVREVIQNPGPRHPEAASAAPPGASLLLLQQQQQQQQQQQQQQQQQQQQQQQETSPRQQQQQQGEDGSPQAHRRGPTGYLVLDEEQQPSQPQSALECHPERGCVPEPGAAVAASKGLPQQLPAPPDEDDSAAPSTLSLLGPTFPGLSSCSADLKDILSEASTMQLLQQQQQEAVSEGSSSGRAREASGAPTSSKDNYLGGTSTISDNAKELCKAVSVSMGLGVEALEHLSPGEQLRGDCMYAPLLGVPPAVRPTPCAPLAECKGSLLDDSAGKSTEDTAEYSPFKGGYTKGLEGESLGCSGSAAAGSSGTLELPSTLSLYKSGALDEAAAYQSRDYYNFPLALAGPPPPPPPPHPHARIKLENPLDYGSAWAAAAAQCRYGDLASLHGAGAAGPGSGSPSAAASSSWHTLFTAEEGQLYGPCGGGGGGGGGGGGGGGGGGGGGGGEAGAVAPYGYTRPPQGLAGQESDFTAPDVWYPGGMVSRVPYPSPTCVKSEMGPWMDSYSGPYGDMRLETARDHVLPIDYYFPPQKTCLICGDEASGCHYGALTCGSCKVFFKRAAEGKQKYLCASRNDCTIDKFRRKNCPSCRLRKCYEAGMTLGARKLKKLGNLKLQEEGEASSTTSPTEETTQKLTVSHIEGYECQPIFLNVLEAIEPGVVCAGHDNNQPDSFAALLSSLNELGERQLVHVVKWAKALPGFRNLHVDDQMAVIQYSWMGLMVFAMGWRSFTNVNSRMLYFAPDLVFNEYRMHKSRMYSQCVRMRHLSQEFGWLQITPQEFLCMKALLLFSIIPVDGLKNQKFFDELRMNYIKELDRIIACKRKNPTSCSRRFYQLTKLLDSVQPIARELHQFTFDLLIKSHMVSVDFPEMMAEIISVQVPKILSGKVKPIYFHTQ
How it was run: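 Reporter HEK293 cells were exposed to compounds and R1881 overnight (16 h, 37C); beta-lactamase activity was then quantified by FRET fluorescence.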

[18] = molecular target: Androgen receptor (Homo sapiens) (UniProt P10275); test: qHTS assay to identify small molecule agonists of the androgen receptor (AR) signaling pathway (AID 743036; active = well fitted activation curve with a large enough effect in the signal ratio in the repeat runs, with a control signal flat, not every such curve was filed as active; the % refers to the signal ratio)
How it was run: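 Beta-lactamase under UAS control, stably integrated in HEK293 GripTite cells, reports receptor activation. After 16 h compound treatment, cells received FRET substrate for 2 h at room temperature before fluorescence reading.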

[19] = molecular target: Androgen receptor (Homo sapiens) (UniProt P10275); test: qHTS assay to identify small molecule agonists of the androgen receptor (AR) signaling pathway using the MDA cell line (AID 743040; also: nearly all actives have a fitted effect of over 20% in size)
How it was run: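 Cell-based luciferase reporter: MDA-kb2, MMTV promoter (AR + GR response elements). 16 h compound exposure at 37C; ONE-Glo, 30 min RT, luminescence.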

[20] = molecular target: Androgen receptor (Homo sapiens) (UniProt P10275); test: qHTS assay to identify small molecule antagonists of the androgen receptor (AR) signaling pathway using the MDA cell line (AID 743042; also: nearly all actives have a fitted effect of over 55% in size)
How it was run: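 MDA-kb2 cells (human breast carcinoma, stably carrying an MMTV-luciferase reporter responsive to AR and GR) were plated at 3,000 cells/well and preincubated 5 hr at 37C, then given compound plus R1881 agonist for 16 h. ONE-Glo luminescence was read.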
% is scaled to controls: 0 for no effect and ±100 for the full control effect.

COC(=O)N[C@H](C(=O)N[C@@H](Cc1ccccc1)[C@@H](O)CN(Cc1ccc(-c2ccccn2)cc1)NC(=O)[C@@H](NC(=O)OC)C(C)(C)C)C(C)(C)C
inactive: outcome [1] | outcome [2] | outcome [3] | outcome [4] | outcome [5] | outcome [6] | outcome [7] | outcome [8] | Potency [9] | Potency [10] | outcome [11] | outcome [12] | Potency [13]

CC1(C)S[C@@H]2[C@H](NC(=O)C(C(=O)O)c3ccccc3)C(=O)N2[C@H]1C(=O)O (stereo partly drawn)
inactive: outcome [1] | outcome [2] | outcome [3] | outcome [4] | outcome [5] | outcome [6] | outcome [7] | outcome [8] | Potency [9] | outcome [11] | Potency [14] | Potency [15] | Potency [13]

CC(C)c1ccccc1
inactive: outcome [1] | outcome [2] | outcome [3] | outcome [4] | outcome [5] | outcome [6] | outcome [7] | outcome [8] | Potency [9] | Potency [10] | outcome [11] | Potency [16] | Potency [15] | Potency [17] | outcome [18] | Potency [19] | outcome [20]

O=C1Nc2ccc([N+](=O)[O-])cc2C1=O
inactive: outcome [1] | outcome [2] | outcome [3] | outcome [4] | outcome [5] | outcome [6] | outcome [7] | outcome [8] | Potency [9] | outcome [11] | Potency [14] | Potency [15] | outcome [12]

CCOC(=O)c1ccccc1O
inactive: outcome [1] | outcome [2] | outcome [3] | outcome [4] | outcome [5] | outcome [6] | outcome [7] | outcome [8] | Potency [9] | outcome [11] | Potency [14] | Potency [16] | Potency [15] | outcome [12]

CC(C)C(=O)OCC(C)(C)C(O)C(C)C (stereo not drawn)
inactive: outcome [1] | outcome [2] | outcome [3] | outcome [4] | outcome [5] | outcome [6] | outcome [7] | outcome [8] | Potency [9] | outcome [11] | Potency [14] | Potency [16] | Potency [15] | outcome [12] | Potency [13]

Cn1cnc2c(F)c(Nc3ccc(Br)cc3Cl)c(C(=O)NOCCO)cc21
inactive: outcome [1] | outcome [2] | outcome [3] | outcome [4] | outcome [5] | outcome [6] | outcome [7] | outcome [8] | Potency [9] | outcome [11] | Potency [16] | Potency [15] | Potency [17] | outcome [18] | Potency [19] | Potency [13]

CC(C)Nc1nc(N)nc(Cl)n1
inactive: outcome [1] | outcome [2] | outcome [3] | outcome [4] | outcome [5] | outcome [6] | outcome [7] | outcome [8] | Potency [9] | outcome [11] | Potency [16] | Potency [15] | outcome [12] | Potency [13]

CC(=O)N(CC(O)CN(C(C)=O)c1c(I)c(C(=O)NCC(O)CO)c(I)c(C(=O)NCC(O)CO)c1I)c1c(I)c(C(=O)NCC(O)CO)c(I)c(C(=O)NCC(O)CO)c1I (stereo not drawn)
inactive: fluorescence, % of fluorescein [1] -0.0222% [at 18.6 µM] | fluorescence, % of fluorescent control [2] 0.0333% [at 18.6 µM] | activity change [3] -0.0739% [at 18.6 µM] | fluorescence, % of fluorescent control [4] -0.132% [at 18.6 µM] | fluorescence, % of Rose Bengal [5] 0.365% [at 18.6 µM] | fluorescence, % of fluorescent control [6] -0.0088% [at 18.6 µM] | fluorescence, % of fluorescein control [7] 0.0651% [at 18.6 µM] | fluorescence, % of fluorescent control [8] -0.0121% [at 18.6 µM] | Potency [9] | outcome [11] | Potency [14] | Potency [16] | Potency [15]
